This is an account of results in PubChem BioAssay AID588499 (NMMLSC, 2011).

Hit rate of the full screen: of about 360,000 compounds, about 610 (0.17%) were called active. About 2% were inconclusive and are not listed. The sample holds actives, similar compounds and a random draw of the others, so the mix is not that of the screen. Unmarked numbers belong to inactive results. No stated cut-off is given here; in the data, active means inhibition above about 30%; inconclusive means no clear call, values can overlap the other calls; inactive means below that.

The term inhibition denotes the relative decrease from the control value, in per cent.

The assay concerns Botulinum neurotoxin type A light chain protease (Clostridium botulinum A str. ATCC 3502). Nature of the assay: BoNT/A light chain protease inhibitors, primary screen, biochemical, flow cytometry, MLPCN library (AID 588499). Further: plate controls were buffer without enzyme for full effect and enzyme alone for no effect. As to conditions: multiplex microsphere protease substrate cleavage, at 10 µM, hits give high values. (In general: In flow cytometry, cells or beads pass a laser one at a time.)
`COc1cc(C(=O)NCc2cc3cc(Cl)ccc3n2C)cc(OC)c1OC`: the inhibition was 0.3%.

Consider `CCSc1nc2sc3c(c2c(=O)n1-c1ccc(C)cc1)CCN(C)C3`, for which the inhibition is 9.9%.

Regarding `CN(C(=O)CCn1c(=S)oc2ccccc21)C1CCCCC1`, the inhibition is 0.7%.

Regarding `CCOC(=O)c1ccn(-c2nc(-c3ccco3)cc(C(F)(F)F)n2)n1`, the inhibition was 0.1%.

As to `COc1ccc(OC)c(NC(=O)C2CCCN2S(=O)(=O)c2cccc3nsnc23)c1` (centres undefined), the inhibition is 0.9%.

Turning to `CCOC(=O)C1CCN(C(=O)Cc2c(C(=O)O)[nH]c3ccccc23)CC1`, the inhibition is -4.4%.

For the compound `COc1ccc(C(=O)c2c(C)c(CCC#N)n3ccccc23)c(OC)c1`, the inhibition was 0.8%.

`CCN1CCN(c2ccc(S(=O)(=O)N3CCCCC3)cc2NC(=O)Cc2c(Cl)cccc2Cl)CC1`: the inhibition is -1.8%.

For the compound `Nc1nc2c(ncn2[C@@H]2O[C@H](CNCc3ccc(OCCCN4CCOCC4)cc3)[C@@H](O)[C@H]2O)c(=O)[nH]1`, the inhibition was -0.1%.

In the case of `CCc1ccc(CCC(=O)Nc2ccc(S(N)(=O)=O)cc2)o1`, the inhibition is 0.3%.

Regarding `Oc1c(Cl)cc(Cl)c(Cl)c1Cc1c(O)c(Cl)cc(Cl)c1Cl`, the inhibition was -1%.

Turning to `CCCn1nnc2sc3c(c2c1=O)CCC(C)C3` (centres undefined), the inhibition was 0.3%.

For the compound `Cc1ccc2cc(CCNC(=O)c3c(-c4ccccc4Cl)noc3C)c(=O)[nH]c2c1`, the inhibition is -0.3%.

As to `O=C(NCc1ccco1)C(=O)c1cn(CC(=O)N2CCCCCC2)c2ccccc12`, the inhibition is 10.2%.

Turning to `COc1ccc(C(=O)NC(=S)N2CCNC(=O)C2CC(=O)OC(C)C)cc1` (centres undefined), the inhibition is -0.1%.

On to `COC(=O)c1cn(C)c2ccc(S(=O)(=O)N3CC(C)CC(C)C3)cc2c1=O` (centres undefined), for which the inhibition was -1.1%.

Regarding `Cn1c(NN)nc2sc3c(c2c1=O)CCC3`, the inhibition was -1.4%.

For the compound `COc1cccc(C=CC(=O)C=CC=Cc2ccccc2)c1`, the inhibition is 0.9%.

In the case of `Cc1ccc(C(=O)N2CCCc3ccccc32)c(Cl)c1`, the inhibition is -0.5%.

`CCc1oc(-c2ccc(OC)cc2)c(C(=O)OCCCCCO)c1C(C)OCCO` (centres undefined): the inhibition is 0.8%.

Take `CCNC(=S)N1CCN(c2ncccn2)CC1`: the inhibition was 1.2%.

With `O=c1[nH][nH]c2c1[C@H](c1ccc(Cl)cc1)O[C@H](CCc1ccccc1)C2`, the inhibition is -0.3%.

Take `CN1CCN(C(=O)c2ccc(NC(=O)c3ccc(Br)o3)cc2)CC1`: the inhibition was 0.8%.

On to `COc1ccc(/C(=N\O)c2nccc3cc(OC)c(OC)cc23)cc1OC`, for which the inhibition is -0.2%.

On to `COc1cc(-c2nnc(Cn3cc(C(F)(F)F)ccc3=O)o2)cc(OC)c1OC`, for which the inhibition is 0.9%.

Take `CCc1nc2c(OCCOc3ccccc3)cccn2c1N(C)C(=O)c1ccccc1F`: the inhibition was -0.2%.

As to `Cc1onc(-c2ccccc2Cl)c1C(=O)NCCn1ccc2ccccc21`, the inhibition was 81.2% (active).

As to `O=C(CN1C(=O)c2ccc([N+](=O)[O-])cc2C1=O)Nc1nnc(C2CC2)s1`, the inhibition is -0.6%.

As for `O=C1OCC2=C1C(c1ccccc1)CC(=O)N2c1cccc(F)c1` (centres undefined), the inhibition is -1.3%.

With `CC1(C(=O)NS(=O)(=O)C2CC2)CCCN(C(=O)CSc2ccccc2)C1` (centres undefined), the inhibition was 0.5%.

As to `O=C(/C=C(O)/C=C/c1ccc(O)cc1)/C=C/c1ccc(O)cc1`, the inhibition was 38.1% (active).

With `Cc1c(Cl)cccc1NC(=S)NCc1ccc2c(c1)OCO2`, the inhibition was -1.1%.

Consider `O=C(CSc1nncn1-c1cccnc1)N1CCOCC1`, for which the inhibition was -0.7%.

With `NC(CSC12CC3CC(CC(C3)C1)C2)C(=O)O` (centres undefined), the inhibition is 1.6%.

On to `COCCNC(=S)N/N=C/c1c(C)[nH]c2ccccc12`, for which the inhibition was 42.9% (active).

`CC(C)C1N=C2c3ccccc3N=C(SCC(=O)c3ccc(O)c(O)c3)N2C1=O` (centres undefined): the inhibition is 0.1%.

Regarding `CC1(C(=O)NS(=O)(=O)c2ccc(Cl)cc2)CCN1C(=O)CC1CCCC1` (centres undefined), the inhibition is -0.4%.

In the case of `COc1ccc(C(c2nnnn2Cc2cccs2)N2CCN(c3ccccc3)CC2)cc1OC` (centres undefined), the inhibition is -0.3%.

Turning to `CN(C(=O)COC(=O)c1cc(=O)[nH]c2ccccc12)C1CCCCC1`, the inhibition was 2.1%.

As for `CC(C)C[C@@H](COCc1ccc(Cl)cc1)N1CCN(C(=O)c2ccc(Cl)cc2Cl)CCC1=O`, the inhibition was -0.6%.

`Fc1cccc(Cc2c(-c3cccc(Cl)c3)nc3ccc(Br)cn23)c1`: the inhibition is 9.7%.

Turning to `CC(=O)Nc1ccc(NC(=O)C(C)n2c3ccccc3c3nc(=O)cc(C)n32)cc1` (centres undefined), the inhibition was -0.3%.

Take `O=[N+]([O-])c1ccc(NS(=O)(=O)c2ccccc2)c(Cl)c1`: the inhibition was -0.4%.

In the case of `Cc1c(CC(=O)N2CCN(C(=O)C3COc4ccccc4O3)CC2)c(=O)oc2c(O)c(O)ccc12` (centres undefined), the inhibition is 3.7%.

With `CC(C)(C)CC(=O)Nc1nc(C(N)Cc2ccc(C(F)(F)F)cc2)cs1` (centres undefined), the inhibition was -0.5%.

For the compound `Nc1nnc(SCC(=O)OCc2ccc(Cl)c(Cl)c2)s1`, the inhibition was -0.2%.

With `COc1cc2ccc(C(C)=O)c(O)c2cc1OC`, the inhibition is 0%.

Take `CCn1c(O)c(N=NC2=NC(=O)CS2)c2cc(C)ccc21`: the inhibition is -0.3%.

Regarding `Cc1cc2cc(CNC(=O)c3ccc(S(=O)(=O)N4CCOCC4)cc3)ccc2[nH]1`, the inhibition was 71.1% (active).

For the compound `COc1ccc(S(=O)(=O)N(CCCN2CCCC2=O)Cc2cc3c(C)ccc(C)c3[nH]c2=O)cc1`, the inhibition was 0.4%.

As to `COc1ccc(COC[C@H](CC(C)C)N2CCN(C(=O)c3cccc(C(F)(F)F)c3)CCC2=O)cc1`, the inhibition is 0.7%.

With `Cc1cccc(-n2c(SCC(N)=O)nc3c(c2=O)C2(CCCCC2)Cc2ccccc2-3)c1`, the inhibition was -0.1%.

As for `O=c1c(-c2ccccc2Cl)c[nH]n1-c1ccccc1`, the inhibition was 1.7%.

Turning to `CCc1nnc(NC(=O)CSc2nc3ccccc3c(=O)n2CCCOC)s1`, the inhibition is 0.5%.

In the case of `CCc1cccc(CC)c1NC(=S)NCc1ccc2[nH]c(C)cc2c1`, the inhibition was 34.3% (active).

As for `COc1ccc(C(=O)NC(Cc2ccc(OC(=O)c3ccc(OC)cc3)cc2)C(=O)O)cc1` (centres undefined), the inhibition was 0.4%.

As to `COC(=O)[C@]12CCCCC=C1N(Cc1ccco1)C(=O)[C@H](CC(=O)NCC1CCCCC1)C2`, the inhibition was -1.1%.

For the compound `O=C(Cn1cnc2c(OCc3ccccc3)ncnc21)NCc1nc2ccccc2[nH]1`, the inhibition was -0.1%.

In the case of `CN1C(=O)/C(=C\c2ccc(-c3ccccc3)o2)SC1=S`, the inhibition was 66.9% (active).

As for `CCOc1ccccc1NC(=O)C1CCCN(C(=O)Nc2ccccc2)C1` (centres undefined), the inhibition is 0%.

Turning to `C[C@@H]1CN([C@@H](C)CO)C(=O)CCCn2nncc2CO[C@@H]1CN(C)S(=O)(=O)c1ccc(-c2ccccc2)cc1`, the inhibition is -0.4%.

With `Cc1noc(C)c1NC(=O)Nc1cccc2c1O[C@H](CN(C)S(=O)(=O)c1c(C)noc1C)[C@@H](C)CN([C@H](C)CO)C2=O`, the inhibition is -0.8%.

Regarding `Cc1onc(-c2c(F)cccc2Cl)c1C(=O)OCC(=O)N1C(C)CCCC1C` (centres undefined), the inhibition was 0.1%.

For `CC1(C)c2[nH]c3ccccc3c2C[C@H]2C(=O)N(N)CC(=O)N21`, the inhibition was -1.4%.

As for `O=C(NCCc1ccco1)C(=O)NCCC1CCCCN1S(=O)(=O)c1ccccc1` (centres undefined), the inhibition was -3.9%.

Regarding `COc1cccc(-c2cc3nc4c(c(N5CCC6(CC5)OCCO6)n3n2)CCCC4)c1`, the inhibition was 0.1%.

With `COc1ccc(NC(=O)c2sc(=O)n(Cc3ccc(S(=O)(=O)N(C)C)cc3)c2C)cc1`, the inhibition is -0.2%.

`CSCC[C@H](NC(=O)NCCc1ccc(F)cc1)C(=O)O`: the inhibition is 0%.

As for `Cc1ccc(SCC2=NNC(=O)C2)cc1`, the inhibition is 0.6%.

Regarding `COCCNC(=O)COc1ccc(N(C)S(=O)(=O)c2ccc3ccccc3c2)cc1`, the inhibition was -1.4%.

In the case of `COc1cc(/C=C2/SC(=S)N(Cc3ccccc3)C2=O)cc(OC)c1O`, the inhibition was 39.9% (active).

Regarding `O=C(O)CN(Cc1ccco1)S(=O)(=O)c1ccc(F)cc1`, the inhibition is -0.4%.

Turning to `CN(CC(=O)Nc1ccc(F)cc1)CC(=O)N1CCCCC1`, the inhibition was 0.4%.

Consider `Cc1csc(Nc2ccc(Cl)cc2)[n+]1-c1ccc(Cl)cc1`, for which the inhibition is -2%.

Consider `CC(C)C(C)(C#N)NC(=O)CSc1nncn1-c1ccccc1` (centres undefined), for which the inhibition is -0.7%.

As for `O=C(Nc1ccc2c(c1)[C@@H]1C[C@@H](CC(=O)N3CCCCC3)O[C@@H](CO)[C@@H]1O2)NC1CCCCC1`, the inhibition was 0.1%.

As for `CC1(C(=O)NCc2ccc3c(c2)OCO3)CCN1C(=O)Cc1cccs1` (centres undefined), the inhibition is -0.2%.

Take `CCOC(=O)N(C)c1c(CC)nc2c(OCc3ccccc3C(=O)OC)cccn12`: the inhibition was -0.1%.

For `CCCCNC(=O)C[C@@H]1C[C@@]2(C(=O)OCC)CCC=C2N(Cc2ccco2)C1=O`, the inhibition was 0.2%.

As to `Cc1cc(N2CCCC2)ccc1NC(=O)COc1ccc(Cl)cc1`, the inhibition is -8.3%.

Regarding `O=C(CC(NC(=O)c1ccccc1)c1ccccc1)Nc1ccc(F)c(F)c1` (centres undefined), the inhibition was -0.5%.

`Cc1ccc(SCC(=O)NNC(=O)c2ccc(S(C)(=O)=O)cc2)cc1`: the inhibition was 0.3%.

Consider `COc1ccc(C2CC(c3cccs3)=NN2c2nc(C)c(C(C)=O)s2)cc1OC` (centres undefined), for which the inhibition is 63.7% (active).

Regarding `O=C1/C(=C/c2ccc(F)cc2)SC(=S)N1NS(=O)(=O)c1ccccc1`, the inhibition is 1.8%.

For `CN1CC(c2ccccc2)C2(COc3ccccc3C2=O)C12C(=O)Nc1ccccc12` (centres undefined), the inhibition is -0.4%.

As for `NC(=O)c1ccc(N2CCCC2)nc1`, the inhibition is 0.8%.

With `O=C(NCc1ccccc1)C1c2ccccc2OCC(=O)N1C1CC1` (centres undefined), the inhibition was 0%.

Consider `CC1=CC(=C(C#N)c2nc3ccccc3s2)C=C(C)N1c1ccc(F)cc1F`, for which the inhibition is 48.3% (active).

Take `COc1ccc(C2CC(c3cccs3)=NN2C(=O)CSc2nnc(N)s2)cc1OC` (centres undefined): the inhibition is 0.2%.
